Screening results deposited in PubChem BioAssay by National Center for Advancing Translational Sciences (NCATS).
Pf growth 48h: inhibits P. falciparum growth in the first generation, 48 h; P. falciparum luciferase growth in erythrocytes, 48 h; Potency, µM (doses to about 28.7 µM), for the others: at the highest dose activity change, negative = inhibition, usual class: inhibitors; 5.9% of 310,000 active; AID 504832; further: on the % scale 0 is the no-effect control and ±100 the full control effect
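Luciferase-expressing parasites in RBCs, 2% Hct / 0.1% parasitemia final; RPMI 1640 + 0.5% Albumax; 37 C, 5% CO2, one generation; luminescence read-out, lower signal = inhibition.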
Pf growth 96h: P. falciparum growth inhibition at 96 hours; Potency, µM (doses to about 28.7 µM), without a hit: top-dose activity change, negative = inhibition, hits mostly inhibitors; P. falciparum luciferase reporter growth, 96 h; 6.9% of 320,000 active; AID 504834; further: on the % scale 0 is the no-effect control and ±100 the full control effect
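Two-generation exposure (96 h) targets delayed-death phenotype. Reporter parasites carrying integrated firefly luciferase, in red cells at 2% hematocrit and 0.05% parasitemia final, kept at 37 C, 5% CO2; luminescence loss indicates inhibition.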
AMA1 RON2 block: disrupts binding of P. falciparum AMA1 to RON2 | AlphaScreen AMA1-biotinylated RON2 peptide binding | 0.2% of 360,000 active | Potency, µM (doses to about 58.2 µM), inactives show top-dose activity change, negative = inhibition, usual class: inhibitors;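 further: 0% = vehicle wells and -100% = peptide control; nearly all actives have a fitted effect of over 45% in size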
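AMA1 (3D7) with his tag at 25 nM final met compounds first, then biotinylated RON2 peptide at 25 nM; detection used donor plus acceptor beads, 10 µg/mL apiece, read by AlphaScreen after 30 min at room temperature.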
SARS PLpro yeast: SARS-CoV PLP inhibition in yeast; S. cerevisiae expressing SARS-CoV PLpro, growth rescue; Potency, µM (doses to about 32.9 µM), without a hit: at the top dose activity, positive = growth rescue, usual class: activators; 0.19% of 330,000 active; calls by dose curve; further: 0% is about no effect; nearly all actives have a fitted effect of over 55% in size
* hit, by the source's call; ? = inconclusive; . = no result given; [ ] = remark or other dose. The list is not random: actives were taken first. Their share in the collection is about 9.4%. Unless noted, the call rests on the fitted dose curve; in most records, active means well fitted curve in the direction sought with a large enough effect; inconclusive means small, poorly fitted or top-dose-only effect, or another doubt; inactive means no such curve, though single readings can be large; an effect the other way counts as inactive or inconclusive. Potency means the concentration at half of the fitted maximal effect.

SMILES	Pf growth 48h	Pf growth 96h	AMA1 RON2 block	SARS PLpro yeast
Cc1cccn2c(CNCCSc3nccn3C)c(C(=O)N3CCCCC3)nc12	-2.1%	5.5%	33.8%	0.3%
Cc1ccc(OCCNC(=O)c2ccccc2O)cc1	?	?	30.5%	-15.1%
CN1CCN(S(=O)(=O)c2cccc(C(=O)N(Cc3nnc(-c4ccccc4Cl)o3)C3CC3)c2)CC1	?	14.7µM*	118.3%	-8.4%
O=C(c1ccc2c3c(cccc13)CC2)C1CCCN(Cc2ccccn2)C1 (centres undefined)	2.33µM*	-6.4%	-0.4%	-0.4%
C[n+]1ccn(CC(=O)c2cc(C(C)(C)C)c(O)c(C(C)(C)C)c2)c1	9.28µM*	20.4%	-1.2%	1.4%
N/C(=N\OC(=O)c1ccccc1Br)c1cccc([N+](=O)[O-])c1	.	310.5%	-13.8%	-5.2%
O=C(N/C(=C/c1cccs1)C(=O)N1CCOCC1)c1cccs1	-1.6%	9.28µM*	15.5%	-0.6%
CN(C)C(/C=C/Nc1ccc(O)cc1)=C(C#N)C#N	?	9.28µM*	25.3%	1.8%
Cc1ccc(C(=O)NC(=S)Nc2ccc3c(c2)OCCO3)c(C)c1	48.7%	?	-20.8%	-6.1%
CCOc1ccc(/C=N/NC(=S)NC2CC3C=CC2C3)cc1 (centres undefined)	?	8.28µM*	87.4%	0.6%
O=C(Nc1ccccc1N1CCN(C(=O)c2ccccc2)CC1)c1ccc(Br)o1	0.0%	9.28µM*	0.0%	-9.7%
COc1ccc2cc(CCNC(=O)c3ccc(S(=O)(=O)N4CCOCC4)cc3)c(=O)[nH]c2c1	10.4µM*	?	-12.2%	0.8%
OCCCNc1nc(-c2ccc(Cl)cc2)nnc1-c1ccccc1	?	3.7µM*	7.6%	-2.0%
CC1(C(=O)NS(=O)(=O)c2ccc(Cl)cc2)CCN1C(=O)C1(c2ccc(Cl)cc2)CC1 (centres undefined)	.	.	-4.8%	.
COc1ccc(C(=O)Nc2ccc(C(=O)N3CCCCC3)cc2)cc1OC	30.2%	17.3%	1.2%	-4.6%
COc1ccc(/C=N/NC(=O)c2ccc(NC(C)=O)cc2)cc1COc1ccc(F)cc1F	10.5%	29.8%	-11.2%	-5.8%
COc1cc(/C=N/NC(=S)NC2CC3C=CC2C3)cc(OC)c1OC (centres undefined)	5.22µM*	2.94µM*	43.8%	1.5%
COc1ccc(CCn2c(=N)c(C(=O)NCC3CCCO3)cc3c(=O)n4ccccc4nc32)cc1OC (centres undefined)	?	?	1.4%	0.1%
O=C(CNC(c1ccccc1)c1ccccc1)Nc1ccccc1-c1ccccc1	11.7µM*	13.1µM*	-10.8%[2.32 µM]	-0.9%
O=C(O)c1ccc2c(c1)C(=O)/C(=C\c1ccco1)C2=O	-12.8%	11.7µM*	-24.8%	0.1%
COCC(=O)Nc1ccc(Br)cc1C	11.9%[5.75 µM]	5.86µM*	7.2%	-0.1%
CCN(CC)CCCNC(=O)c1ccc(OCC(=O)Nc2ccccc2C(F)(F)F)c(OC)c1	?	18.5µM*	-10.1%	0.1%
CCC(C)(C)n1nnnc1C(C(C)C)N(Cc1cccnc1)Cc1ccco1 (centres undefined)	?	4.5%	-13.7%	-0.4%
Clc1nc2ccccc2cc1-c1nnn(-c2ccccc2)n1	270.1%	439.4%	-4.6%	-1.2%
COc1ccc(-n2c(C)nc3c(cnn3-c3ccc(C)c(C)c3)c2=O)cc1	.	10.4µM*	-3.0%	0.4%
SMILES	Pf growth 48h	Pf growth 96h	AMA1 RON2 block	SARS PLpro yeast
O=C1CN=C(c2ccccc2)c2oc3ccc(Br)cc3c2N1	2.5%	10.1%	-12.9%	-1.6%
COc1ccc([C@@H]2[C@@H]3C(=O)N(C(C)(C)C)C(=O)[C@@H]3[C@]3(Cc4ccc(Cl)cc4)C(=O)N(c4ccc(OC)cc4)C(=O)N23)cc1	?	13.1µM*	-7.3%	1.9%
Cc1ccc(Nc2nc(-c3sc(NC(=O)c4ccc([N+](=O)[O-])cc4)nc3C)cs2)cc1	9.28µM*	2.62µM*	.	-7.5%
CNc1nc(Cl)nc2c1ncn2-c1ccccc1	.	.	9.5%	.
CSCCC(NC(=O)c1ccccc1)C(=O)N1CCN(C(=O)c2ccccc2)CC1 (centres undefined)	.	.	3.8%	1.6%
O=C(NNC(=O)c1ccccn1)c1cccc([N+](=O)[O-])c1	13.1µM*	16.6%	73.7%	-1.3%
